Rab9 prom act = activates the Rab9 promoter; Huh7 Rab9 promoter-luciferase reporter, luminescence, 24 h; Potency, µM (top dose mostly 9.22 µM), for inactives: at the highest dose activation, negative = inhibition, usual class: activators; hit rate 2.8% among 320,000; also: % of control where 0% means no effect; nearly all actives have a fitted effect of over 60% in size
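Huh7 cells stably carrying a Rab9 promoter-luciferase reporter, 1500 cells per well in OP-MEM I with 10% FBS, treated with compound 24 hours at 37C. Luciferase activity read by luminescence after 10 minutes with Amplite reagent.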
ELG1 DNA repair = inhibitors of ELG1-dependent DNA repair in HEK293T cells; HEK293T ELG1-luciferase reporter, luminescence, 16 h; DNA damage induced by 5-fluorouridine; Potency, µM (highest dose often 46.1 µM), without a hit: at the highest dose activity change, negative = inhibition, most hits filed as inhibitors; hit rate 2.3% among 330,000; also: % is scaled to controls: 0 for no effect and ±100 for the full control effect; nearly all actives have a fitted effect of over 55% in size
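Overnight (16 hr) co-exposure of 2,000 cells/well to 5-fluorouridine and compound at 37 °C preceded detection. Luciferase was quantified via ONE-Glo luminescence; loss of signal denotes inhibition.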
NPC1 prom act = NPC1 promoter activation. Huh7 NPC1 promoter luciferase reporter, 24 h. Potency, µM (series often up to 9.22 µM), without a hit: at the highest dose activation, actives largely listed as activators. hit rate 2.4% among 320,000. AID 485313; also: % of control where 0% means no effect; nearly all actives have a fitted effect of over 60% in size
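Luminescence read-out of NPC1 promoter-driven luciferase in stably transfected Huh7 cells; compounds delivered in DMSO and left 24 h at 37C, 5% CO2, qHTS titration format.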
SMN2 splice up = SMN2 splice variant enhancement. HEK293 SMN2-luciferase splicing reporter, luminescence, 30-36 h. Potency, µM (series often up to 46.1 µM), for the others: at the top dose activity change, positive = activation, hits mostly activators. hit rate 2.8% among 210,000; also: % of control where 0% means no effect; nearly all actives have a fitted effect of over 55% in size
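HEK293 cells carry an SMN2 […]–luciferase reporter in which exon 7 inclusion puts luciferase in frame. Cells were plated 10-12 h before compound addition, then incubated 30-36 h at 37C. ONE-Glo luminescence was read; sodium butyrate at 4.5 mM final served as control.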
FLuc modulator = firefly luciferase modulation, counter-screen for miR-21 project; P08659; purified FLuc, Km substrates, luminescence inhibition; Potency, µM (series often up to 57.5 µM), without a hit: top-dose activity change, negative = inhibition, usual class: inhibitors; hit rate 6.9% among 360,000;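 also: plate controls were vehicle for no effect and reference inhibitor for full effect; nearly all actives have a fitted effect of over 55% in size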
Target sequence (P08659 whole entry, looked up): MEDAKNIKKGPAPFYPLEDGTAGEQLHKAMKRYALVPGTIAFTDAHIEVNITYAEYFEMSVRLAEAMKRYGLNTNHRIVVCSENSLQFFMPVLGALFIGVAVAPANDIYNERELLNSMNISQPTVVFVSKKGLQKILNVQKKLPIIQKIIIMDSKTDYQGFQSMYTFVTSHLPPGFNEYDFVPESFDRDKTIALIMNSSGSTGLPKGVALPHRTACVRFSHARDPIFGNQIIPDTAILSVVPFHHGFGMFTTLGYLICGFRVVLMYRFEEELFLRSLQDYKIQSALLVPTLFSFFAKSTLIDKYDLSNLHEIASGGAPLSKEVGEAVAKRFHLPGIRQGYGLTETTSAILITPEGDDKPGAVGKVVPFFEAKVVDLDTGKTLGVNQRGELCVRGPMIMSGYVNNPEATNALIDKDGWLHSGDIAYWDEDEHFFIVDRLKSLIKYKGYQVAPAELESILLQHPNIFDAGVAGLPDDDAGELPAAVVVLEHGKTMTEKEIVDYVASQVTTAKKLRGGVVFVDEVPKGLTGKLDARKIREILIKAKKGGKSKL
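Biochemical qHTS of compounds, final roughly 60 µM downward over six points, against 10 nM purified firefly luciferase using Km concentrations of substrates (10 uM D-luciferin, 10 uM ATP) in Tris acetate pH 7.5 buffer; luminescence output.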
ELG1 genotoxic = induces genotoxicity in HEK293T cells with luciferase-tagged ELG1; AID 504466; HEK293T ELG1-luciferase reporter, luminescence, 16 h; Potency, µM (doses to about 46 µM), for the others: at the top dose activity change, positive = activation, most hits filed as activators; hit rate 1.3% among 330,000; also: % of control where 0% means no effect; nearly all actives have a fitted effect of over 60% in size
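HEK293T cells expressing luciferase-tagged ELG1 were treated with compound or DMSO for 16 hr at 37°C. Luciferase activity was then read after 30 min with ONE-Glo at room temperature; rising signal flags genetic stress.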
* marks the source's active call; other numbers are inactive results; ? = inconclusive; · = no result given; [ ] = remark or other dose. Shown are actives, neighbours in structure and some others; about 9.3% of the full set was active somewhere. Calls follow the shape of the dose curve; as a rule, active = well fitted curve in the direction sought with a large enough effect; inconclusive = small, poorly fitted or top-dose-only effect, or another doubt; inactive = no such curve, though single readings can be large; an effect the other way counts as inactive or inconclusive. Potency is read from the fitted curve at half-maximal effect.

SMILES | Rab9 prom act | ELG1 DNA repair | NPC1 prom act | SMN2 splice up | FLuc modulator | ELG1 genotoxic
Cn1ccnc1SCC(=O)N1CCc2ccccc21 | 2.8µM* | ? | 2.2µM* | · | 15µM* | ?
O=C(CS(=O)(=O)c1nc(-c2ccc(Cl)cc2)cn1-c1ccccc1)Nc1cccc(Cl)c1 | · | · | · | 13µM* | ? | ·
COc1cc(OC)cc(-n2nnnc2SCC(=O)Nc2nc3c(s2)CCCC3)c1 | -1% | ? | -1% | 3% | -2% | 0%
O=C(/C=C/NNC(=O)c1ccc(Cl)cc1)c1ccccc1 | 1% | 1% | -1% | 7% | ? | -4%
COc1ccc(C(=O)/C=C/c2cccs2)c(OC(=O)c2cccc([N+](=O)[O-])c2)c1 | ? | ? | 27% | ? | 4.8µM* | 8%
CC(=O)N(c1nnc(-c2ccc(C)cc2)s1)C1CCCC1 | ? | ? | 0% | · | 13µM* | ?
O=C(N/N=C/c1coc2ccc(Cl)cc2c1=O)c1ccncc1 | 4% | 16µM* | 1% | · | 1% | -23%
CCOc1ncccc1C(=O)Nc1cccc(S(=O)(=O)N2CCCCC2)c1 | -7% | 11µM* | 0% | · | 6% | 0%
COc1ccc(NC(=O)c2cccc(F)c2)cc1Cl | ? | ? | 3.5µM* | ? | 13µM* | 9.2µM*
CCC(=O)NC1=C(Nc2ccc(N)cc2)C(=O)c2ccccc2C1=O | 2.8µM* | ? | 27% | · | 27µM* | 14%
COC(=O)c1[nH]c2cc(C)ccc2c1NC(=O)CN1CCc2cc(OC)c(OC)cc2C1 | 1% | 15µM* | 2% | -23% | -2% | -26%
COc1c2c(cc3oc(=O)ccc13)OC(C)(C)C=C2 | 22% | ? | 18% | · | ? | 13%
CCOC(=O)c1ccc(NC(=O)c2cccc(S(=O)(=O)N3CCOCC3)c2)cc1 | -19% | 23µM* | -4% | -55% | -1% | -46%
CCCOc1ccc(-c2nnn(CC(=O)OCC)n2)cc1 | 2% | 7% | 12% | -15% | ? | 1%
O=C(OCc1ccc(F)cc1)c1ccc2ccccc2n1 | 0% | 8% | 1% | 12% | 19µM* | 3%
Cc1[nH]c2ccc(C(=O)N3CCCCC3)cc2c1C | 3.2µM* | ? | 3.2µM* | 13µM* | 19µM* | ?
CC(=O)c1ccc(OCc2cc(C(=O)N(C)Cc3ccccn3)no2)cc1 | ? | ? | ? | · | 15µM* | ?
CC1=NNC(=O)C1CC(=O)N/N=C/C(C)=C/c1ccccc1 (stereo unspecified) | -1% | 25% | -2% | 16% | ? | 3%
CC(C)(C)c1ccc(C(=O)NNC(=O)c2ccc(Cl)cc2)cc1 | -4% | 0% | -3% | 7% | 4% | 3%
CC(=O)N(Nc1ccccc1)c1ccccc1 | 1%[1.84 µM] | 7% | 3% | · | 0% | 4%
COC(=O)c1ccc(OC(=O)/C=C/c2ccco2)cc1 | 1% | 14% | 0% | · | 2.4µM* | 3%
COc1ccc(S(=O)(=O)N(C)c2ccc(C(=O)N3CCCC3)cc2)cc1OC | -4% | ? | -2% | · | 1% | -2%
Cc1ccn2c(Nc3ccc4c(c3)OCCO4)c(-c3cccs3)nc2c1 | · | · | · | -2% | 9.5µM* | ·
O=C(N/N=C/c1ccccn1)c1ccc(NC(=O)c2ccccc2Cl)cc1 | 0% | -13% | -2% | · | ? | -8%
O=C(NC12CC3CC(CC(C3)C1)C2)c1ccc(-c2ccc(Cl)cc2)o1 | 3.2µM* | ? | ? | 16µM* | ? | ?
SMILES | Rab9 prom act | ELG1 DNA repair | NPC1 prom act | SMN2 splice up | FLuc modulator | ELG1 genotoxic
O=C(O)c1csc(-c2ccc(Cl)cc2)n1 | 1% | 5% | 3% | 10% | -20% | 1%
O=C(O)c1ccc(N/N=C/c2cn(Cc3ccccc3F)c3ccccc23)cc1 | ? | ? | 24% | · | 21µM* | ?
COc1ccc(-c2cc(-c3c(O)c(OC)c4occc4c3OC)[nH]n2)cc1 | 3% | -5% | -1% | -35% | 17µM* | -2%
CC1(C)Cc2c(sc3c2c(N)nc(=S)n3Cc2ccc(Br)cc2)CO1 | -2% | -6% | -2% | · | -2% | 3%
Cc1cc(C)n2nc(C(=O)NCC(=O)Nc3ccc(F)c(F)c3)nc2n1 | 0% | 11% | 0% | · | -2% | -2%
C=CCC(C)(O)c1cccc(Br)c1 (stereo unspecified) | · | · | · | 0% | · | ·
CCOC(=O)CNc1c(-c2ccc(OC)cc2)nc2ccc(Cl)cn12 | 0% | ? | 4% | ? | 8.5µM* | ?
Cc1ccn2c(C(=O)N/N=C/c3ccc(CNC(=O)C(=O)Nc4ccc(C)c(C)c4)o3)c(C)nc2c1 | -1% | ? | 1% | 28% | 6.7µM* | 0%
Cc1noc(C)c1C(=O)N1CCCC(C(=O)c2cccc(OC(C)C)c2)C1 (stereo unspecified) | -5% | -5% | -1% | · | 3% | -3%
Cc1ccc(-c2nnc(-c3ccccc3)o2)cc1 | 1.4µM* | ? | 3.2µM* | 2.8µM* | 2.7µM* | ?
CCc1ccc(NC(=O)c2sc3nc4n(c(=O)c3c2C)CCC4)cc1 | ? | ? | 28% | · | 15µM* | 9%
O=C(NC1CCCCCC1)c1ccc(OCC2CCCO2)cc1 (stereo unspecified) | 2µM* | ? | ? | 13µM* | 12µM* | ?
COC(=O)C1CC(O)CN1S(=O)(=O)c1cccs1 (stereo unspecified) | -18% | -14% | 0% | 10% | -1% | 0%
COC(=O)CSc1nc2ccc(C)cc2[nH]1 | 0% | 21% | -1% | -2% | ? | 1%
CC1CCN(c2nc3ccc(C(=O)N4CCN(Cc5ccccc5)CC4)cc3s2)CC1 | 25% | ? | 16% | -57% | 17µM* | ?
Cc1cc(C2=NNC(=Nc3ccccc3)SC2)c(C)n1C | 1.4µM* | ? | 3.2µM* | ? | 11µM* | ?
Cc1c(C(=O)Nc2c(N)nc(SCC(=O)NCC3CCCO3)[nH]c2=O)cccc1[N+](=O)[O-] (stereo unspecified) | -4% | -3% | 0% | · | -1% | 1%
C[C@@H]1CC=C[C@H]2[C@H]1C(=O)N(Cc1ccccc1)[C@H]2c1ccc(-c2ccc(F)cc2)cc1F | -7% | 0% | -9% | · | 3% | -5%
Cc1ccc(S(=O)(=O)N/N=C/c2ccc3nccnc3c2)cc1 | -4% | -17% | -1% | · | -6% | 0%
CN(C)/C=N/c1ncc(C(=O)c2ccccc2)s1 | 3.2µM* | ? | 2.8µM* | 14µM* | 15µM* | 9.2µM*
COc1ccccc1C(=O)NCCC(=O)N(C)CC(=O)Nc1ccc(Cl)cc1 | 1% | -1% | 0% | · | 0% | 0%
CC1CN(C(=O)CCC(=O)NCCCN2C(C)CCCC2C)c2ccccc2O1 (stereo unspecified) | 4% | 5% | -3% | · | -1% | 6%
COC(=O)CNc1nc(-c2ccncc2)nc2ccccc12 | 2% | ? | -3% | -3% | 1% | -1%
N=c1occ(C(=O)c2cc(F)ccc2O)cc1C(=O)NC1CCCCC1 | -1% | -17% | 4% | -11% | ? | 1%
CCOC(=O)c1ccc(NC(=O)CSc2nnc(NC(=O)c3ccc(S(=O)(=O)N4CCOCC4)cc3)s2)cc1 | 3% | ? | 11% | ? | 1.7µM* | 9%

Screening data: PubChem, National Center for Advancing Translational Sciences (NCATS)
